The text below walks through data of publication PMC11995724, “Antibiotic target discovery by integrated phenotypic and activity-based profiling of electrophilic fragments” (Cell chemical biology, 2025).

Screen size: about 3,200 compounds; about 110 (3.4%) showed an effect of 50% or more. Only a selection was taken, and strong results are over-represented in it overall.

The subject of this experiment is T1, V. cholerae SAD30.
T1 construct: SAD30
Also on record: species or system S. aureus MSSA476 (TSB) or V. cholerae SAD30 (LB); 384-well bacterial growth screen at 25 uM, OD600 relative to DMSO control. The settings on record: relative growth, OD600, LB; 25 µM; inhibitor.
Take `C=CC(=O)NCCc1ccn(-c2ccc(F)cc2)n1` [2-P03, N-{2-[1-(4-fluorophenyl)-1H-pyrazol-3-yl]ethyl}prop-2-enamide]: the “% of control remaining” value was found to be 113.818%.

`CN(Cc1ccc(N(C)C)cc1)C(=O)CCl.Cl` [5-F06, 2-chloro-N-{[4-(dimethylamino)phenyl]methyl}-N-methylacetamide hydrochloride]: the “% of control remaining” value is given as 92.298%.

Take `COc1ccc(OC)c(C(C)NC(=O)CCl)c1` (stereo not drawn) [4-M19, 2-chloro-N-[1-(2,5-dimethoxyphenyl)ethyl]acetamide]: the “% of control remaining” value is reported as 102.48%.

`Cc1cc(C(=O)CCl)c(C)n1-c1cc(Cl)cc(Cl)c1` [10-I04, 2-chloro-1-[1-(3,5-dichlorophenyl)-2,5-dimethyl-1H-pyrrol-3-yl]ethan-1-one]: the “% of control remaining” value is listed as 87.746%.

As for `COCC(C)n1c(C)cc(C=C(C#N)C(=O)NS(C)(=O)=O)c1C` (stereo not drawn) [8-B04, 2-cyano-N-methanesulfonyl-3-[1-(1-methoxypropan-2-yl)-2,5-dimethyl-1H-pyrrol-3-yl]prop-2-enamide], the “% of control remaining” value came to 81.6451%.

Regarding `Cc1n[nH]c(C)c1C=C(C#N)C(=O)Nc1ccc(SC(F)F)cc1` [8-E08, 2-cyano-N-{4-[(difluoromethyl)sulfanyl]phenyl}-3-(3,5-dimethyl-1H-pyrazol-4-yl)prop-2-enamide], the “% of control remaining” value came to 75.2549%.

With `O=C(CCl)c1ccccn1` [10-J03, 2-chloro-1-(pyridin-2-yl)ethan-1-one], the “% of control remaining” value worked out at 0%.

`O=C(CCl)NC1CC(=O)N(c2cccc(C(F)(F)F)c2)C1` (stereo not drawn) [5-E09, 2-chloro-N-{5-oxo-1-[3-(trifluoromethyl)phenyl]pyrrolidin-3-yl}acetamide]: the “% of control remaining” value stood at 100.2%.

As to `C=CC(=O)Nc1cc(Cl)cc(C)c1OC` [1-E16, N-(5-chloro-2-methoxy-3-methylphenyl)prop-2-enamide], the “% of control remaining” value was determined as 87.145%.

With `Cc1cc(C)cc(-n2c(C)cc(C(=O)CCl)c2C)c1` [10-E04, 2-chloro-1-[1-(3,5-dimethylphenyl)-2,5-dimethyl-1H-pyrrol-3-yl]ethan-1-one], the “% of control remaining” value was found to be 92.1099%.

Take `CCCn1c(C)cc(C=C(C#N)C(=O)N2CCC2)c1C` [8-L08, 2-(azetidine-1-carbonyl)-3-(2,5-dimethyl-1-propyl-1H-pyrrol-3-yl)prop-2-enenitrile]: the “% of control remaining” value is recorded as 60.707%.

For `C=CC(=O)N1CCOCC1c1cc(F)cc(F)c1` (stereo not drawn) [2-O16, 1-[3-(3,5-difluorophenyl)morpholin-4-yl]prop-2-en-1-one], the “% of control remaining” value stood at 92.203%.

`CCn1cc(NC(=O)CCl)cn1.Cl` [6-I15, 2-chloro-N-(1-ethyl-1H-pyrazol-4-yl)acetamide hydrochloride]: the “% of control remaining” value amounted to 98.4359%.

With `O=C(CCl)c1cscn1` [10-L08, 2-chloro-1-(1,3-thiazol-4-yl)ethan-1-one], the “% of control remaining” value came to 0%.

In the case of `O=C(CCl)NCCSc1ccccc1` [4-G21, 2-chloro-N-[2-(phenylsulfanyl)ethyl]acetamide], the “% of control remaining” value came to 113.522%.

For `C=CC(=O)N1CCC(C(=O)NC[C@H]2C[C@@H](O)C2)(c2ccccc2)CC1` [3-O04, 4-phenyl-1-(prop-2-enoyl)-N-{[(1s,3s)-3-hydroxycyclobutyl]methyl}piperidine-4-carboxamide], the “% of control remaining” value is recorded as 105.852%.

For the molecule `Cn1c(=O)oc2cc(C(=O)CCl)ccc21` [10-F07, 6-(2-chloroacetyl)-3-methyl-2,3-dihydro-1,3-benzoxazol-2-one], the “% of control remaining” value is reported as 44.886%.

Consider `CC1Cc2cc(C(=O)CCl)ccc2N1S(C)(=O)=O` (stereo not drawn) [10-A04, 2-chloro-1-(1-methanesulfonyl-2-methyl-2,3-dihydro-1H-indol-5-yl)ethan-1-one], for which the “% of control remaining” value is 89.6162%.

As to `CC(C)Cn1c(N)c(C(=O)CCl)c(=O)[nH]c1=O` [10-F08, 6-amino-5-(2-chloroacetyl)-1-(2-methylpropyl)-1,2,3,4-tetrahydropyrimidine-2,4-dione], the “% of control remaining” value was found to be 101.305%.

As for `C=CC(=O)N1Cc2ccccc2C[C@@H]1C(=O)NC1CC1` [2-G06, (3R)-N-cyclopropyl-2-(prop-2-enoyl)-1,2,3,4-tetrahydroisoquinoline-3-carboxamide], the “% of control remaining” value came out at 95.7541%.

`CC(NC(=O)CCl)C(=O)N1CCCCC1C` (stereo not drawn) [5-M06, 2-chloro-N-[1-(2-methylpiperidin-1-yl)-1-oxopropan-2-yl]acetamide]: the “% of control remaining” value turned out to be 96.6691%.

Regarding `O=C(O)c1csc(C(=O)CCl)c1` [10-E22, 5-(2-chloroacetyl)thiophene-3-carboxylic acid], the “% of control remaining” value was 102.864%.

As for `N#CC(=Cc1ccc(C#N)cc1)C(=O)N1CCCC1` [9-P21, 4-[2-cyano-2-(pyrrolidine-1-carbonyl)eth-1-en-1-yl]benzonitrile], the “% of control remaining” value is on record as 93.8817%.

As for `C=CC(=O)NC(c1ccc(C)cc1)C(C)S(C)(=O)=O` (stereo not drawn) [2-A10, N-[2-methanesulfonyl-1-(4-methylphenyl)propyl]prop-2-enamide], the “% of control remaining” value is 94.3646%.

`Cc1ccc(NC(=O)C(C)Cl)cc1S(=O)(=O)N1CCOCC1` (stereo not drawn) [5-D22, 2-chloro-N-[4-methyl-3-(morpholine-4-sulfonyl)phenyl]propanamide]: the “% of control remaining” value worked out at 107.429%.

Take `Cc1ccc(S(=O)(=O)NC2CN(C(=O)CCl)C2)cc1` [5-E07, N-[1-(2-chloroacetyl)azetidin-3-yl]-4-methylbenzene-1-sulfonamide]: the “% of control remaining” value is 95.6604%.

As to `COc1ccc(C(=O)CCl)cc1Cl` [10-D10, 2-chloro-1-(3-chloro-4-methoxyphenyl)ethan-1-one], the “% of control remaining” value amounted to 0.9351%.

`O=C(CCl)NCCc1cccc(Cl)c1` [5-O05, 2-chloro-N-[2-(3-chlorophenyl)ethyl]acetamide]: the “% of control remaining” value was found to be 115.33%.

Regarding `CCn1nc(C)c(CNC(=O)CCl)c1C` [7-P10, 2-chloro-N-[(1-ethyl-3,5-dimethyl-1H-pyrazol-4-yl)methyl]acetamide], the “% of control remaining” value stood at 85.1148%.

In the case of `Cc1cc(C(=O)CCl)c(C)n1-c1ccc(Cl)c(Cl)c1` [10-D18, 2-chloro-1-[1-(3,4-dichlorophenyl)-2,5-dimethyl-1H-pyrrol-3-yl]ethan-1-one], the “% of control remaining” value is recorded as 108.475%.

Consider `N#Cc1cc([N+](=O)[O-])ccc1NC(=O)CCl` [4-O09, 2-chloro-N-(2-cyano-4-nitrophenyl)acetamide], for which the “% of control remaining” value is given as 91.611%.

On to `CCc1ccc(OC(C)C(=O)N2CCN(C(=O)C(C)Cl)CC2)cc1` (stereo not drawn) [6-H16, 1-[4-(2-chloropropanoyl)piperazin-1-yl]-2-(4-ethylphenoxy)propan-1-one], for which the “% of control remaining” value was found to be 86.302%.

Regarding `Cc1cccc(NC(=O)NC(=O)CCl)c1C` [4-D21, 3-(2-chloroacetyl)-1-(2,3-dimethylphenyl)urea], the “% of control remaining” value is 104.033%.

As to `O=C(CCl)c1cc2c3c(c1)CC(=O)N3CCC2` [10-G16, 6-(2-chloroacetyl)-1-azatricyclo[6.3.1.0,4,12]dodeca-4(12),5,7-trien-2-one], the “% of control remaining” value was found to be 27.7421%.

With `O=C(CCl)c1c[nH]c2ccccc12` [10-B05, 2-chloro-1-(1H-indol-3-yl)ethan-1-one], the “% of control remaining” value came out at 108.475%.

As for `C=CC(=O)Nc1cc(NC(=O)C2CCC2)ccc1F` [2-E10, N-[4-fluoro-3-(prop-2-enamido)phenyl]cyclobutanecarboxamide], the “% of control remaining” value was 92.0486%.

Take `COc1ccc([N+](=O)[O-])cc1NC(=O)C(C)Cl` (stereo not drawn) [5-N14, 2-chloro-N-(2-methoxy-5-nitrophenyl)propanamide]: the “% of control remaining” value came out at 92.6342%.

`NS(=O)(=O)c1cccc2cc(NC(=O)CCl)ccc12` [5-K16, 2-chloro-N-(5-sulfamoylnaphthalen-2-yl)acetamide]: the “% of control remaining” value stood at 109.11%.

`Cn1cc(C=C(C#N)C(=O)Nc2ccccc2F)c(-c2ccncc2)n1` [9-L15, 2-cyano-N-(2-fluorophenyl)-3-[1-methyl-3-(pyridin-4-yl)-1H-pyrazol-4-yl]prop-2-enamide]: the “% of control remaining” value was 89.6669%.

As for `O=C(CCl)c1ccc(CC(=O)N2CCOCC2)s1` [10-H06, 2-chloro-1-{5-[2-(morpholin-4-yl)-2-oxoethyl]thiophen-2-yl}ethan-1-one], the “% of control remaining” value was determined as 101.305%.

For `O=C1C=CC(=O)N1c1cc([N+](=O)[O-])ccc1Cl` [10-H15, 1-(2-chloro-5-nitrophenyl)-2,5-dihydro-1H-pyrrole-2,5-dione], the “% of control remaining” value amounted to 28.2096%.

For the molecule `C=CC(=O)NCc1nc2ccccc2n1C1CC1` [2-N03, N-[(1-cyclopropyl-1H-1,3-benzodiazol-2-yl)methyl]prop-2-enamide], the “% of control remaining” value turned out to be 105.172%.

As for `C=CC(=O)Nc1ccnn1Cc1cccc(Cl)c1` [1-N14, N-{1-[(3-chlorophenyl)methyl]-1H-pyrazol-5-yl}prop-2-enamide], the “% of control remaining” value worked out at 86.3592%.

Consider `CC(C#N)Oc1ccc(C=C(C#N)C(=O)Nc2ccccc2Cl)cc1` (stereo not drawn) [9-E05, N-(2-chlorophenyl)-2-cyano-3-[4-(1-cyanoethoxy)phenyl]prop-2-enamide], for which the “% of control remaining” value turned out to be 89.259%.

On to `CC(Cl)C(=O)Nc1ccccc1C#N` (stereo not drawn) [6-A11, 2-chloro-N-(2-cyanophenyl)propanamide], for which the “% of control remaining” value worked out at 96.0091%.

Take `N#Cc1ccc(N2C(=O)C=CC2=O)cc1` [10-B09, 4-(2,5-dioxo-2,5-dihydro-1H-pyrrol-1-yl)benzonitrile]: the “% of control remaining” value was found to be 24.9367%.

Regarding `O=C(CCl)c1ccc(C(F)(F)F)cc1` [10-B10, 2-chloro-1-[4-(trifluoromethyl)phenyl]ethan-1-one], the “% of control remaining” value is 79.174%.

As for `CCOc1ccc2nc(NC(=O)CCl)sc2c1` [4-L10, 2-chloro-N-(6-ethoxy-1,3-benzothiazol-2-yl)acetamide], the “% of control remaining” value is on record as 94.3714%.
